# Measurements as given in the supplement of paper PMC4022240.
# ± gives the standard deviation.
# T1: HaloTag-ATRX ADD domain (163-292)
# T1 chain: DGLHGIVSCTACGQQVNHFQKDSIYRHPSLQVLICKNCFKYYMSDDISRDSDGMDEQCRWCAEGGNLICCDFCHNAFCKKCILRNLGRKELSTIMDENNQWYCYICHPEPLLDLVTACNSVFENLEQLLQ
# Assays:
# Assay in all cases: peptide microarray binding signal (635 nm), min-max normalized on array (fraction of array maximum); higher = stronger binding
# Conditions in all cases: peptide region: H3 1-13
# [1] = biological target: T1, HaloTag-ATRX ADD domain (163-292)
# Protocol: (§1)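 Histone 13-mer peptides were synthesized as cellulose conjugates with a C-terminal 20-atom PEG linker and printed in triplicate on nitrocellulose. The sequence given is the unmodified backbone; PTMs (Kme1/2/3, Kac, Sph/Tph, Rme/Rme2a/Rme2s, Rcit) are listed in the label and the 'peptide modifications' condition. Slides were probed at 4 °C for 1 h with biotin-labelled (HQ)5-HaloTag reader fusions (ATRX-ADD, ING2-PHD) then streptavidin-Alexa647, or with rabbit histone antibodies then anti-rabbit Alexa647. The mean 635 nm signal of the triplicate spots was scaled 0-1 between the lowest and highest values on each array.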
# [2] = biological target: HaloTag-ING2 PHD (mouse Ing2 200-280)
# Protocol: as §1
# [3] = biological target: anti-H3K4me3 antibody ab8580
# Protocol: as §1
# [4] = biological target: anti-H3K9me3 antibody ab8898
# Protocol: as §1
# [5] = peptide modifications: H3K4me2 H3K9me3, binder concentration: 1:2,000 dilution
# [6] = peptide modifications: H3K4me2 H3K9me3, binder concentration: 1:10,000 dilution
# [7] = peptide modifications: H3K4me2 H3T6ph, binder concentration: 1:2,000 dilution
# [8] = peptide modifications: H3K4me2 H3T6ph, binder concentration: 1:10,000 dilution
# [9] = peptide modifications: H3K4me2 H3K9me1, binder concentration: 1:2,000 dilution
# [10] = peptide modifications: H3K4me2 H3K9me1, binder concentration: 1:10,000 dilution
# [11] = peptide modifications: H3K4me2 H3K9me2, binder concentration: 1:2,000 dilution
# [12] = peptide modifications: H3K4me2 H3K9me2, binder concentration: 1:10,000 dilution
# [13] = peptide modifications: H3K4me1, binder concentration: 1:2,000 dilution
# [14] = peptide modifications: H3K4me1, binder concentration: 1:10,000 dilution
# [15] = peptide modifications: H3K4me1 H3K9me3, binder concentration: 1:2,000 dilution
# [16] = peptide modifications: H3K4me1 H3K9me3, binder concentration: 1:10,000 dilution
# [17] = peptide modifications: H3K4me1 H3K9me2, binder concentration: 1:2,000 dilution
# [18] = peptide modifications: H3K4me1 H3K9me2, binder concentration: 1:10,000 dilution
# [19] = peptide modifications: H3K4me1 H3K9ac, binder concentration: 1:2,000 dilution
# [20] = peptide modifications: H3K4me1 H3K9ac, binder concentration: 1:10,000 dilution
# [21] = peptide modifications: H3K4me2 H3K9ac, binder concentration: 1:2,000 dilution
# [22] = peptide modifications: H3K4me2 H3K9ac, binder concentration: 1:10,000 dilution
# [23] = peptide modifications: H3K4me3, binder concentration: 1:2,000 dilution
# [24] = peptide modifications: H3K4me3, binder concentration: 1:10,000 dilution
binder,measurement,setting,value
ARTKQTARKSTGG [H3 1-13 A R T Kme2 Q T A R Kme3 S T G G],peptide microarray binding signal,"[1]; peptide modifications: H3K4me2 H3K9me3, binder concentration: 50 nM",0.133 ± 0.011
same,peptide microarray binding signal,"[1]; peptide modifications: H3K4me2 H3K9me3, binder concentration: 500 nM",0.21 ± 0.019
same,peptide microarray binding signal,"[2]; peptide modifications: H3K4me2 H3K9me3, binder concentration: 10 nM",1 ± 0.17
same,peptide microarray binding signal,"[2]; peptide modifications: H3K4me2 H3K9me3, binder concentration: 100 nM",1 ± 0.088
same,peptide microarray binding signal,[3]; [5],0.491 ± 0.058
same,peptide microarray binding signal,[3]; [6],0.325 ± 0.12
same,peptide microarray binding signal,[4]; [5],0.429 ± 0.054
same,peptide microarray binding signal,[4]; [6],0.369 ± 0.044
ARTKQTARKSTGG [H3 1-13 A R T Kme2 Q Tph A R K S T G G],peptide microarray binding signal,"[1]; peptide modifications: H3K4me2 H3T6ph, binder concentration: 50 nM",0.00636 ± 7.4e-05
same,peptide microarray binding signal,"[1]; peptide modifications: H3K4me2 H3T6ph, binder concentration: 500 nM",0.0142 ± 0.0017
same,peptide microarray binding signal,"[2]; peptide modifications: H3K4me2 H3T6ph, binder concentration: 10 nM",0.139 ± 0.025
same,peptide microarray binding signal,"[2]; peptide modifications: H3K4me2 H3T6ph, binder concentration: 100 nM",0.385 ± 0.012
same,peptide microarray binding signal,[3]; [7],0.0372 ± 0.011
same,peptide microarray binding signal,[3]; [8],0.0131 ± 0.0018
same,peptide microarray binding signal,[4]; [7],0.00426 ± 0.0013
same,peptide microarray binding signal,[4]; [8],0.00271 ± 0.00042
ARTKQTARKSTGG [H3 1-13 A R T Kme2 Q T A R Kme S T G G],peptide microarray binding signal,"[1]; peptide modifications: H3K4me2 H3K9me1, binder concentration: 50 nM",0.0128 ± 0.00075
same,peptide microarray binding signal,"[1]; peptide modifications: H3K4me2 H3K9me1, binder concentration: 500 nM",0.0286 ± 0.0013
same,peptide microarray binding signal,"[2]; peptide modifications: H3K4me2 H3K9me1, binder concentration: 10 nM",0.656 ± 0.061
same,peptide microarray binding signal,"[2]; peptide modifications: H3K4me2 H3K9me1, binder concentration: 100 nM",0.43 ± 0.13
same,peptide microarray binding signal,[3]; [9],0.365 ± 0.067
same,peptide microarray binding signal,[3]; [10],0.152 ± 0.018
same,peptide microarray binding signal,[4]; [9],0.00797 ± 0.0012
same,peptide microarray binding signal,[4]; [10],0.00398 ± 0.00019
ARTKQTARKSTGG [H3 1-13 A R T Kme2 Q T A R Kme2 S T G G],peptide microarray binding signal,"[1]; peptide modifications: H3K4me2 H3K9me2, binder concentration: 50 nM",0.0279 ± 0.0029
same,peptide microarray binding signal,"[1]; peptide modifications: H3K4me2 H3K9me2, binder concentration: 500 nM",0.0628 ± 0.0034
same,peptide microarray binding signal,"[2]; peptide modifications: H3K4me2 H3K9me2, binder concentration: 10 nM",0.766 ± 0.063
same,peptide microarray binding signal,"[2]; peptide modifications: H3K4me2 H3K9me2, binder concentration: 100 nM",0.786 ± 0.077
same,peptide microarray binding signal,[3]; [11],0.408 ± 0.12
same,peptide microarray binding signal,[3]; [12],0.343 ± 0.15
same,peptide microarray binding signal,[4]; [11],0.0325 ± 0.0041
same,peptide microarray binding signal,[4]; [12],0.0104 ± 0.00076
ARTKQTARKSTGG [H3 1-13 A R T Kme Q T A R K S T G G],peptide microarray binding signal,"[1]; peptide modifications: H3K4me1, binder concentration: 50 nM",0.00755 ± 0.00014
same,peptide microarray binding signal,"[1]; peptide modifications: H3K4me1, binder concentration: 500 nM",0.0155 ± 0.00093
same,peptide microarray binding signal,"[2]; peptide modifications: H3K4me1, binder concentration: 10 nM",0.0269 ± 0.0015
same,peptide microarray binding signal,"[2]; peptide modifications: H3K4me1, binder concentration: 100 nM",0.112 ± 0.035
same,peptide microarray binding signal,[3]; [13],0.0156 ± 0.0047
same,peptide microarray binding signal,[3]; [14],0.0142 ± 0.0025
same,peptide microarray binding signal,[4]; [13],0.00231 ± 0.00034
same,peptide microarray binding signal,[4]; [14],0.00173 ± 1.7e-05
ARTKQTARKSTGG [H3 1-13 A R T Kme Q T A R Kme3 S T G G],peptide microarray binding signal,"[1]; peptide modifications: H3K4me1 H3K9me3, binder concentration: 50 nM",0.253 ± 0.034
same,peptide microarray binding signal,"[1]; peptide modifications: H3K4me1 H3K9me3, binder concentration: 500 nM",0.336 ± 0.03
same,peptide microarray binding signal,"[2]; peptide modifications: H3K4me1 H3K9me3, binder concentration: 10 nM",0.335 ± 0.065
same,peptide microarray binding signal,"[2]; peptide modifications: H3K4me1 H3K9me3, binder concentration: 100 nM",0.547 ± 0.039
same,peptide microarray binding signal,[3]; [15],0.243 ± 0.018
same,peptide microarray binding signal,[3]; [16],0.101 ± 0.049
same,peptide microarray binding signal,[4]; [15],0.4 ± 0.096
same,peptide microarray binding signal,[4]; [16],0.275 ± 0.034
ARTKQTARKSTGG [H3 1-13 A R T Kme Q T A R Kme2 S T G G],peptide microarray binding signal,"[1]; peptide modifications: H3K4me1 H3K9me2, binder concentration: 500 nM",0.0151 ± 0.00042
same,peptide microarray binding signal,"[2]; peptide modifications: H3K4me1 H3K9me2, binder concentration: 10 nM",0.155 ± 0.014
same,peptide microarray binding signal,"[2]; peptide modifications: H3K4me1 H3K9me2, binder concentration: 100 nM",0.182 ± 0.062
same,peptide microarray binding signal,[3]; [17],0.0488 ± 0.0073
same,peptide microarray binding signal,[3]; [18],0.0289 ± 0.0056
same,peptide microarray binding signal,[4]; [17],0.00408 ± 0.00035
same,peptide microarray binding signal,[4]; [18],0.00409 ± 0.00034
ARTKQTARKSTGG [H3 1-13 A R T Kme Q T A R Kac S T G G],peptide microarray binding signal,"[1]; peptide modifications: H3K4me1 H3K9ac, binder concentration: 50 nM",0.0172 ± 0.00082
same,peptide microarray binding signal,"[1]; peptide modifications: H3K4me1 H3K9ac, binder concentration: 500 nM",0.0329 ± 0.0029
same,peptide microarray binding signal,"[2]; peptide modifications: H3K4me1 H3K9ac, binder concentration: 10 nM",0.758 ± 0.07
same,peptide microarray binding signal,"[2]; peptide modifications: H3K4me1 H3K9ac, binder concentration: 100 nM",0.727 ± 0.11
same,peptide microarray binding signal,[3]; [19],0.27 ± 0.033
same,peptide microarray binding signal,[3]; [20],0.157 ± 0.018
same,peptide microarray binding signal,[4]; [19],0.00678 ± 0.00086
same,peptide microarray binding signal,[4]; [20],0.00634 ± 0.00026
ARTKQTARKSTGG [H3 1-13 A R T Kme2 Q T A R Kac S T G G],peptide microarray binding signal,"[1]; peptide modifications: H3K4me2 H3K9ac, binder concentration: 50 nM",0.0115 ± 0.00036
same,peptide microarray binding signal,"[1]; peptide modifications: H3K4me2 H3K9ac, binder concentration: 500 nM",0.0237 ± 0.0019
same,peptide microarray binding signal,"[2]; peptide modifications: H3K4me2 H3K9ac, binder concentration: 10 nM",0.954 ± 0.21
same,peptide microarray binding signal,"[2]; peptide modifications: H3K4me2 H3K9ac, binder concentration: 100 nM",0.716 ± 0.27
same,peptide microarray binding signal,[3]; [21],0.298 ± 0.09
same,peptide microarray binding signal,[3]; [22],0.293 ± 0.1
same,peptide microarray binding signal,[4]; [21],0.00778 ± 0.00063
same,peptide microarray binding signal,[4]; [22],0.00824 ± 0.00044
ARTKQTARKSTGG [H3 1-13 A R T Kme3 Q T A R K S T G G],peptide microarray binding signal,"[1]; peptide modifications: H3K4me3, binder concentration: 50 nM",0.00868 ± 0.00032
same,peptide microarray binding signal,"[1]; peptide modifications: H3K4me3, binder concentration: 500 nM",0.0201 ± 0.0038
same,peptide microarray binding signal,"[2]; peptide modifications: H3K4me3, binder concentration: 10 nM",0.383 ± 0.2
same,peptide microarray binding signal,"[2]; peptide modifications: H3K4me3, binder concentration: 100 nM",0.232 ± 0.072
same,peptide microarray binding signal,[3]; [23],0.596 ± 0.33
same,peptide microarray binding signal,[3]; [24],0.549 ± 0.54
same,peptide microarray binding signal,[4]; [23],0.0584 ± 0.025
same,peptide microarray binding signal,[4]; [24],0.0227 ± 0.011
